The results in this text go back to PubChem BioAssay.

A short description of assay [1]: binders of probe aFSTL3 on microarray, primary screen, stem cell growth factor project, biochemical, small-molecule microarray, fluorescence 635/667 (AID 1064).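 Note: measures binding of the biotinylated anti-FSTL3 antibody to printed compounds.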 The note with it: higher = more signal.
Assay [2] is described as follows: binders from COS7 lysate, DM2A8 probe, primary screen, torsin A project, cell lysate, small-molecule microarray, fluorescence 635/667 (AID 1065). The note with it: higher = more signal, COS7 lysate expressing mutant human TOR1A.
A short description of assay [3]: binders of probe aFGF2 on microarray, primary screen, stem cell growth factor project, biochemical, small-molecule microarray, fluorescence 635/667 (AID 1067).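 Note: measures binding of biotinylated aFGF2 protein to printed compounds on slides; z-score merges feature fluorescence and signal-to-noise across triplicate slides.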 The note with it: higher = more signal.
Assay [4] can be described thus: binders of probe aFGF10 on microarray, primary screen, stem cell growth factor project, biochemical, small-molecule microarray, fluorescence 635/667 (AID 1071).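 Note: score merges 667 nm spot intensity and signal to noise from triplicate slides.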 The note with it: higher = more signal.
Assay [5] has as its target Neurogenic locus notch homolog protein 2 (Homo sapiens) (UniProt Q04721). The experiment in a line: Notch2 binders on small-molecule microarrays, primary screen, biochemical, small-molecule microarray, 635 nm fluorescence, stem cell growth factors (AID 1073). The note with it: Notch2 binding, higher = more signal.
Assay [6] has as its target Pro-neuregulin-1, membrane-bound isoform (Homo sapiens) (UniProt Q02297). The experiment in a line: NRG1 binders on small-molecule microarrays, primary screen, psychiatric disease protein project, biochemical, small-molecule microarray, fluorescence 635/667 (AID 1075).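 Note: score combines 667 nm spot fluorescence with signal to noise.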 The note with it: NRG1 binding, 635 nm fluorescence, higher = more signal.
For assay [7], the system named is Neuregulin-1 EGF-like domain. The experiment in a line: binders of neuregulin-1 EGF-like domain, primary screen, biochemical, small-molecule microarray, 635 nm fluorescence (AID 1081).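 Note: binding of the protein to compounds printed on small-molecule microarray slides.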 The note with it: small-molecule microarray binding, higher = more signal.
Assay [8] is described as follows: FRG1 promoter luciferase signal modulators, primary screen, FRG1 inhibition for FSHD, cell-based, C2C12 myotubes, firefly/Renilla luciferase, luminescence (AID 1084). The note with it: higher = more signal, called active from +8 up or from −8 down.
Assay [9] can be described thus: binders of probe aFST on microarray, primary screen, stem cell growth factor project, biochemical, small-molecule microarray, fluorescence 635/667 (AID 1086).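 Note: score merges 667 nm fluorescence with signal-to-noise of each printed compound spot.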 The note with it: higher = more signal.
Assay [10] can be described thus: binders of probe aHhip on microarray, primary screen, stem cell growth factor project, biochemical, small-molecule microarray, fluorescence 635/667 (AID 1087).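 Note: score merges spot fluorescence at 667nm with spot signal to noise ratio.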 The note with it: higher = more signal.
For assay [11], the system named is PRMT1 (protein arginine N-methyltransferase 1). The experiment in a line: PRMT1 binders on small-molecule microarrays, primary screen, biochemical, small-molecule microarray, 635 nm fluorescence (AID 1088).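 Note: binding of Prmt1 protein to compounds spotted on small-molecule microarray slides.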 The note with it: small-molecule microarray binding, higher = more signal.
Assay [12] in a line: yeast growth modulation, basal conditions, primary screen, YJM789 clinical isolate, OD600, 24 h (AID 1089).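 Note: growth of clinical yeast isolate S. cerevisiae YJM 789 seeded 1000 cells per well; test concentration not given here.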 The note with it: S. cerevisiae YJM789 growth, higher = more signal, called active from +8 up or from −8 down.
The nature of assay [13]: fission yeast growth modulation, primary screen, strain 972, OD600, 24 h, no modulator (AID 1090).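 Note: basal condition with compound alone and no growth modifier present; test concentration not given here.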 The note with it: S. pombe 972 growth, higher = more signal, called active from +8 up or from −8 down.
Assay [14] in a line: S. cerevisiae growth modulation with rapamycin, primary screen, strain BY4716, OD600, 96 h (AID 1091). Note: test concentration not given here. The note with it: higher = more signal, called active from +8 up or from −8 down.
Assay [15] addresses Torsin-1A-interacting protein 2 (Homo sapiens) (UniProt Q8NFQ8). Nature of the assay: LULL1 binders on small-molecule microarray, primary screen, cell lysate, human LULL1 lysate, 635/667 nm fluorescence (AID 1092).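 Note: score merges per-feature 667 nm fluorescence with signal-to-noise.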 The note with it: hLULL1 lysate binding, 635 nm fluorescence, higher = more signal.
Assay [16] can be described thus: E. coli growth modulation, two-sided OD650, primary screen, E. coli filamentation project, strain DRC41, 24 h (AID 1093).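 Note: MC1000 strain lacking acrAB efflux and sulA so SOS filamentation is blocked; test concentration not given here.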 The note with it: OD650, 24 h, higher = more signal, called active from +8 up or from −8 down.
Assay [17] is described as follows: small-molecule microarray binders of probe aLefty2, primary screen, biochemical, biotinylated probe, 635/667 nm fluorescence (AID 1094).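 Note: score merges spot fluorescence near 667 nm with spot signal-to-noise ratio.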 The note with it: higher = more signal.
For assay [18], the system named is Noggin (protein binding on small-molecule microarray). Nature of the assay: Noggin binders on small-molecule microarray, primary screen, biochemical, 635/667 nm fluorescence (AID 1095).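 Note: score merges 667 nm feature fluorescence with signal to noise over triplicate slides.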 The note with it: 635 nm fluorescence, higher = more signal.
The target of assay [19] is Neurogenic locus notch homolog protein 3 (Homo sapiens) (UniProt Q9UM47). Nature of the assay: NOTCH3 binders on small-molecule microarray, primary screen, biochemical, 635/667 nm fluorescence (AID 1096). The note with it: NOTCH3 binding, 635 nm fluorescence, higher = more signal.
Assay [20] can be described thus: small-molecule microarray binders of probe aEGFR, primary screen, biochemical, biotinylated probe, 635/667 nm fluorescence (AID 1097).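 Note: probe is a biotinylated anti-EGFR antibody binding compounds printed on slides; score combines fluorescence near 667 nm and signal to noise of each spot.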 The note with it: higher = more signal.

Calls of active or inactive are those of the source.

Neurogenic locus notch homolog protein 3 (Homo sapiens), sequence (Q9UM47 whole entry, looked up): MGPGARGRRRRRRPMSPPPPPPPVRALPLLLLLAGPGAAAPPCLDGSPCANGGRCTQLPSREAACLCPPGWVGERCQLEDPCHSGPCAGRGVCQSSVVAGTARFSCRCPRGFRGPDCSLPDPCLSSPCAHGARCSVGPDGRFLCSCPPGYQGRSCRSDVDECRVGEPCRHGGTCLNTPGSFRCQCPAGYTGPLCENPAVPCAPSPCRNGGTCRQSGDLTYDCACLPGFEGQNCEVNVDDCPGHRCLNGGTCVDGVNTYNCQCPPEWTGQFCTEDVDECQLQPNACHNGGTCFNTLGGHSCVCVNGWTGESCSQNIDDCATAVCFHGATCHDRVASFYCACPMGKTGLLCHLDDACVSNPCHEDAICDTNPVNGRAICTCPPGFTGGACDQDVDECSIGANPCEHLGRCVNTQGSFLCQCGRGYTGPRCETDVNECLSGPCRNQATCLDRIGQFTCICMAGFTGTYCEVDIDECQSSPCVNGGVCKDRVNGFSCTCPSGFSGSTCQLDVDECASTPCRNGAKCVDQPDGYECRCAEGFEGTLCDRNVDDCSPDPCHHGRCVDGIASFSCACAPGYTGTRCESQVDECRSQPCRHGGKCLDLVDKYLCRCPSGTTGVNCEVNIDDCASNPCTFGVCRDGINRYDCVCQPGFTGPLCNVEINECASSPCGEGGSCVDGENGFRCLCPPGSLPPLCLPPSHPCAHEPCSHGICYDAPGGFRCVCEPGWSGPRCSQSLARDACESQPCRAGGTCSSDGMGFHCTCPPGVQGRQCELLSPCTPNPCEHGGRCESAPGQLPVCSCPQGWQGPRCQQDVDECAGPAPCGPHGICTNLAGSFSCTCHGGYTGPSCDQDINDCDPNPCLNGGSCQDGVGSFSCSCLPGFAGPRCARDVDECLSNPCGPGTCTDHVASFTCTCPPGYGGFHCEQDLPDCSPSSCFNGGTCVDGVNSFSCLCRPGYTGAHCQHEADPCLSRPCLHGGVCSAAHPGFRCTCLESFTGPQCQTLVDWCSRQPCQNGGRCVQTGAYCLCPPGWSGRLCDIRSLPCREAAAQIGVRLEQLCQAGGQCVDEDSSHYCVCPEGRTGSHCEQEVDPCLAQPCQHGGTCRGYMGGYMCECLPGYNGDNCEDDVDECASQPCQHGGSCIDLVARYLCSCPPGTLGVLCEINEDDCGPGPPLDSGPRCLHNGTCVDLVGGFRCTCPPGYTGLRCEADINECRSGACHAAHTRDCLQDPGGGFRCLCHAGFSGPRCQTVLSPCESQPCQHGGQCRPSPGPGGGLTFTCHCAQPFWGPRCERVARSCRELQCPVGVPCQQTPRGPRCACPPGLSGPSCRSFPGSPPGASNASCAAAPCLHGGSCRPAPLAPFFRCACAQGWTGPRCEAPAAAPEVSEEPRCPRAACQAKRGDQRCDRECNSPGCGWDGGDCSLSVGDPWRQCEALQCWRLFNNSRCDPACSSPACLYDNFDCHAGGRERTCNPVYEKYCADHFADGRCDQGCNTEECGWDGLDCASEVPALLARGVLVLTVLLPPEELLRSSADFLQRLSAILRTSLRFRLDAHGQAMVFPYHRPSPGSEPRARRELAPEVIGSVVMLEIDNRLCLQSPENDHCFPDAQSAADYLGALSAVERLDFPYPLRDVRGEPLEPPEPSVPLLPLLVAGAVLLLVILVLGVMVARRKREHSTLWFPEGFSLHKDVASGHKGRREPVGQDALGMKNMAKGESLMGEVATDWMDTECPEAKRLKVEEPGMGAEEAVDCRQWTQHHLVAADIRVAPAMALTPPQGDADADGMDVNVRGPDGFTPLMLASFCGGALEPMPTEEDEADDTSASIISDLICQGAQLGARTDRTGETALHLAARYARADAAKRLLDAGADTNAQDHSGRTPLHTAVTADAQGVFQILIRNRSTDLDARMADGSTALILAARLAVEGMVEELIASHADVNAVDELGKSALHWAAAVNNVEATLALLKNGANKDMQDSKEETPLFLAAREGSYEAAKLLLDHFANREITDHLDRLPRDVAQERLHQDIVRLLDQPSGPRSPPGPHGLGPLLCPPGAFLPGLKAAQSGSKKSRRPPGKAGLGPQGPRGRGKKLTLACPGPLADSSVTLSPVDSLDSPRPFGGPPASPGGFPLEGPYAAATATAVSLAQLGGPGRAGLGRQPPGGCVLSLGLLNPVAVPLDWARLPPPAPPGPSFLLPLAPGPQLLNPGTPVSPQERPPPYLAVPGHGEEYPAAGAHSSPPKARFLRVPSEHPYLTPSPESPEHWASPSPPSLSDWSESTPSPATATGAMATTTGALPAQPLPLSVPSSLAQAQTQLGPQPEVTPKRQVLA
Torsin-1A-interacting protein 2 (Homo sapiens), sequence (Q8NFQ8 whole entry, looked up): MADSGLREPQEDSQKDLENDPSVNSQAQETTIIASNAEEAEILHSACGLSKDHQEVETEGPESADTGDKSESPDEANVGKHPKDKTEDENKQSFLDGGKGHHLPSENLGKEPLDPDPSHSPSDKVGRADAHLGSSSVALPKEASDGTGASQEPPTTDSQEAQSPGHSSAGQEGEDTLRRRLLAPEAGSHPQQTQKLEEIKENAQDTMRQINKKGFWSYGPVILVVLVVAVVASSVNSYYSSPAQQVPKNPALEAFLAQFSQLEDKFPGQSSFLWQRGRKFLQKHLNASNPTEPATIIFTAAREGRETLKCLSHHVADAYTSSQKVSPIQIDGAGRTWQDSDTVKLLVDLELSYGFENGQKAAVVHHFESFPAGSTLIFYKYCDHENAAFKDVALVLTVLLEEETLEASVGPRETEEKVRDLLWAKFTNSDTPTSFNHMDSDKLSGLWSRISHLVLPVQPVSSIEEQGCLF
Pro-neuregulin-1, membrane-bound isoform (Homo sapiens), sequence (Q02297 whole entry, looked up, the tested form may be a part, canonical isoform): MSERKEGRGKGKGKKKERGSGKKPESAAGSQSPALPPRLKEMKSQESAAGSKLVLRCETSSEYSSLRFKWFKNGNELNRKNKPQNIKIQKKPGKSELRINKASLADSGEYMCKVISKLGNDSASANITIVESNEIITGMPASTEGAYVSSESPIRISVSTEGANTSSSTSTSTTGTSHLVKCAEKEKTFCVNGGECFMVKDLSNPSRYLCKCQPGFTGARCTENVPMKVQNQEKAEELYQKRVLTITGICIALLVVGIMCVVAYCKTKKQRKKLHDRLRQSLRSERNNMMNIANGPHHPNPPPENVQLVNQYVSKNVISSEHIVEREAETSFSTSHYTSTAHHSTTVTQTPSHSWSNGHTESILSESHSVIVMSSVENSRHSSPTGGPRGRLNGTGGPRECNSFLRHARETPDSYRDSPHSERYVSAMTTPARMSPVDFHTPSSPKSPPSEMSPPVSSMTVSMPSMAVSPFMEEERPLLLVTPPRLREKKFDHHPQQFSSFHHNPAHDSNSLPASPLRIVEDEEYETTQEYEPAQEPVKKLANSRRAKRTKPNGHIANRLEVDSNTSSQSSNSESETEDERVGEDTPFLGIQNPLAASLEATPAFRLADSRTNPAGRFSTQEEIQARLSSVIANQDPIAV

Take `COC(=O)[C@@]1(Cc2ccc(F)cc2)[C@@H]2[C@@H](CC(=O)[C@H]2CC(=O)C(=O)N2CCCC2)CN1C(=O)c1ccccc1`: the composite z-score was 0.664 in assay [1]; -0.196 in assay [2]; 0.0255 in assay [3]; 0.56 in assay [4]; 1.71 in [5]; 1.85 in assay [6]. Further, the composite z-score in assay [7] is 1.12; in assay [9], 1.61; in [10], -0.24; in assay [11], 1.27; in assay [15], 3.67; in assay [17] it was 0.299. The composite z-score in assay [18] was -0.413; in assay [19], 1.03; in assay [20], 0.147. Also, the z-score in [8] was 2.38 (inactive); in [12], 0.347 (inactive); in assay [13], 1.57 (inactive); in assay [14] it was 3.52 (inactive); in assay [16], -0.708 (inactive).

With `CC(C)C[C@@H]1NC(=O)[C@@H]2C[C@H](C(=O)NCCCC[N+](C)(C)C)[C@H](c3cccc(OCCO)c3)N2C1=O`, the composite z-score in [1] is 0.157; in assay [2], 1.09; in assay [3] it was -0.0784; in assay [4], -0.0155; in assay [5], -0.884; in assay [6], 1.05. Also, the composite z-score in [7] is 1.12; in [9] it was 0.496; in assay [10], 0.595; in [11] it was 1.31; in assay [15] it was 0.622; in assay [17] it was -0.0123. Besides, the composite z-score in [18] was 1.84; in assay [19] it was 1.04; in [20], -0.0069. In addition, the z-score in assay [8] was 0.14 (inactive); in assay [12], 1.14 (inactive); in assay [13], 0.936 (inactive); in assay [14] it was -0.567 (inactive); in [16], -0.329 (inactive).

As for `COc1ccc([Si](C)(C)[C@H]2[C@H](CC(=O)N3CCC[C@H]3CO)O[C@@]3(C(=O)N(Cc4ccc(N5C(=O)c6cccc7cccc5c67)cc4)c4ccccc43)[C@@H]2C)cc1`, the composite z-score in assay [1] is -0.276; in [2], 0.623; in [3] it was -0.071; in assay [4] it was 0.751; in assay [5], 0.517; in assay [6], 0.916. Also, the composite z-score was 0.804 in assay [7]; 0.361 in assay [9]; -0.221 in [10]; 1.54 in [11]; 2.5 in assay [15]; -0.057 in assay [17]. Besides, the results for the composite z-score in assay [18], in [19] and in assay [20] were 1.11, 1.13 and 0.0333, respectively. In addition, the z-score was -4.19 (inactive) in assay [8]; -0.631 (inactive) in [12]; 0.363 (inactive) in [13]; -0.403 (inactive) in assay [14]; 0.965 (inactive) in assay [16].

On to `COC(=O)[C@]1(Cc2ccccc2CN=[N+]=[N-])N=C(c2ccc(OCCCO)cc2)O[C@@H]1c1ccccc1CN=[N+]=[N-]`, for which the composite z-score in [1] is 0.409; in assay [2] it was -0.119; in [3], -0.087; in assay [4] it was 0.013; in assay [5] it was -0.443; in [6] it was 0.726. In addition, the composite z-score was 1.28 in assay [7]; -0.117 in [9]; -0.0994 in assay [10]; 0.921 in [11]; 2 in [15]; 0.111 in assay [17]. Further, the composite z-score is 0.435 in assay [18], -0.253 in [19] and -0.0828 in assay [20]. The z-score in [8] is -0.904 (inactive); in assay [12], -0.456 (inactive); in [13], -1.09 (inactive); in assay [14] it was 33.5 (active); in assay [16], 2.08 (inactive).

Consider `CCCN1C(=O)[C@@]2(Cc3ccccc3)N=C(c3ccc(OCCCO)cc3)O[C@H]2c2ccccc21`, for which the composite z-score was -0.0679 in assay [1]; 0.802 in assay [2]; -0.047 in assay [3]; 0.186 in assay [4]; 0.498 in [5]; 0.602 in assay [6]. Further, the composite z-score in assay [7] is 1.12; in [9], -0.0754; in assay [10] it was -0.0573; in assay [11], 1.54; in assay [15], 3.13; in assay [17], 0.152. The composite z-score was 1.29 in assay [18], 1.05 in assay [19] and -0.0976 in [20]. Further, the z-score in [8] was -1.25 (inactive); in [12], -1.46 (inactive); in assay [13], -4.12 (inactive); in [14], 1.52 (inactive); in assay [16], 1.09 (inactive).
